Results from PubChem BioAssay (EPA / NIEHS).
Several values for one entry are separate records, joined by “and”; a condition that tells them apart may be missing. Identical values can stand only once. Results filed as inconclusive are left out. Some compounds were tested as several samples or in several runs, with calls that do not always agree. Activity calls are given as the source filed them. The calls were made as follows: active = hit-call score of the fitted dose curve at least 0.9, where 1 is the maximum; inconclusive = response in the unintended direction; inactive = score below 0.9.

test: TOX21_p53_BLA_p4_viability: Viability Assessment in the Tox21 HCT-116 p53 Agonism Beta-lactamase Assay, Phase 4 (AID 2283597);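 also: hits lower the luminescence signal meaning cytotoxicity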
Source text: TOX21_p53_BLA_p4 is a cell-based, single-readout assay that uses HCT116, a human intestinal cell line, […] in a 1536-well plate.TOX21_p53_BLA_p4_viability is an assay readout measuring cellular ATP content and detected with CellTiter-Glo Luciferase-coupled ATP quantitation.TOX21_p53_BLA_p4_viability used a type of viability reporter where loss-of-signal activity can be used to understand changes in the cell viability. Furthermore, this assay endpoint can be referred to as a secondary readout, because this assay has produced multiple assay endpoints where this one serves a viability function. To generalize the intended target to other relatable targets, this assay endpoint is annotated to the cell cycle intended target family, where the subfamily is cytotoxicity.
Thawing Method: Place 14 mL of pre-warmed thaw medium into a 15 mL of conical tub. Remove the vial of cells to be thawed from liquid nitrogen and thaw rapidly by placing at 37C in a water bath with gentle agitation for 1-2 minutes. Decontaminate the vial by wiping with 70% ethanol before opening in a biological safety cabinet. Transfer the vial contents drop-wise into 14 mL of thaw medium in a sterile 15-mL conical tub. Centrifuge cells at 900 rpm for 4 minutes and resuspend in thaw medium. Transfer contents to the T75 tissue culture flask containing Thaw Medium and place flask in a humidified 37C/5% CO2 incubator. Switch to growth medium at first passage.Propagation Method: Aspirate medium, rinse once in DPBS, add 0.25% Trypsin/EDTA and swirl to coat the cell evenly. Add an equal volume of Growth Medium to inactivate Trypsin after 2-3 minutes incubation at 37C. Centrifuge cells at 900 rpm for 4 minutes and resuspend in growth medium. Cell should be passage or fed at least twice a week.Assay Protocol: Harvest cells from culture in growth medium and resuspend in assay medium. 2.2 Dispense 4000 cells/5 uL/well into 1536-well black/clear bottom plates using a Multidrop dispenser. After the cells were incubated at 37C for 5 hours, 23 nL of compounds dissolved in DMSO were transferred to the assay plate by a PinTool resulting in a 217-fold dilution. Incubate the plates for 16 hours at 37C, 5% CO2. Add 1 uL of 6X LiveBLAzer FRET B/G (CCF4-AM) Substrate Mixture to each well using a BioRAPTR dispenser and incubate the plates at room temperature for 2 hours. Measure fluorescence intensity at 460 and 530 nm emission and 405 nm excitation by an Envision detector. Data is expressed as the ratio of 460nm/530nm emissions. Add 4 uL of Cell-titer Glo to each well using BioRAPTR and incubate the plates at room temperature for […]. For cell viability readout that measures cytotoxicity, 4 ul/well of CellTiter-Glo reagent was added into the assay plates using a Flying Reagent Dispenser. After 30 min incubation at room temperature, the luminescence intensity in the plates was measured using a ViewLux plate reader.

SMILES	outcome	AC50
O=S1(=O)CC=CC1	inactive	–
C=C1CC/C=C(\C)CC[C@@H]2[C@@H]1CC2(C)C	inactive	–
O=c1cc(-c2ccc(O)cc2)oc2cc(O)cc(O)c12	inactive	–
NCCN1CCNCC1	inactive	–
C=C(C)CCCC(C)CCO (stereo not given)	inactive	–
CCCCCCC(C)O (stereo not given)	inactive	–
CC(=O)CCC=C(C)CCC=C(C)C	inactive	–
CCc1cccc(O)c1	inactive	–
NC(N)=NC(N)=NCCc1ccccc1	inactive	–
CC/C=C\C#N	inactive	–
c1coc(CNc2ncnc3nc[nH]c23)c1	inactive	–
[Na+]	inactive	–
CC/C=C\CCOC(=O)C(C)C	inactive	–
Nc1cc([N+](=O)[O-])ccc1C(=O)O	inactive	–
CCCCCCCCCCCCOCCOS(=O)(=O)O	–	60.4 µM (active)
Nc1ccn([C@H]2CC[C@@H](CO)O2)c(=O)n1	inactive	–
CC(CO)c1ccccc1 (stereo not given)	inactive	–
CC(C)Cc1ccc(C(C)C(=O)O)cc1 (stereo not given)	inactive	–
O=Cc1ccccc1O	inactive	–

SMILES	outcome	AC50
CC(C)(CO)CO	inactive	–
CCCCCCCC1CCCC1=O (stereo not given)	inactive	–
CCCCCc1cccc(=O)o1	inactive	–
CCC(C)(C)C1CCC(OC)CC1 (stereo not given)	inactive	–
CC/C(=C(\c1ccccc1)c1ccc(OCCN(C)C)cc1)c1ccccc1	inactive	22.9 µM (active) and 46.5 µM (active) and 32.3 µM (active)
CCCc1ccc(N)cc1	inactive	–
CC(C)=CCCC(C)=CC(=O)O	inactive	–
CC(C)COC(=O)c1ccccc1O	inactive	–
CCCCC/C=C\C=C\C(=O)OCC	–	66.6 µM (active)
CCCCCCCC(=O)N(C)C	inactive	–
Cc1ccncc1	inactive	–
CCCCCCCCCCCCCCCCCC(=O)OCCCCCCCCCCCCCC(C)C	inactive	–
CN1CCc2cccc3c2[C@H]1Cc1ccc(O)c(O)c1-3	inactive	35.5 µM (active) and 44.9 µM (active)
CC(=O)CC(C)(C)C1CCCCC1	inactive	–
CC(CCO)CC(C)(C)C (stereo not given)	inactive	–
CN(C)C	inactive	–
C[C@]12CC[C@@H]3c4ccc(O)cc4CC[C@H]3[C@@H]1CC[C@@H]2O	inactive	–
CCO[Si](CC)(OCC)OCC	inactive	–
C=CC(=O)OCCCCCC	inactive	–
